Compounds with a hit are over-represented: about 32% of the library has one in this group of screens.
CYP2C9 act: activators of human CYP2C9; P11712; recombinant CYP2C9, luciferin-H conversion, luminescence; stronger effect = higher value; factor 1 = untreated enzyme, 0 = blocked; activation factor at 5 µM; 1.4% of 96,000 active; AID 1024;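 active = activation factor of 2 or more for CYP2C9 at a 5 µM dose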;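 also: 0 = sulfaphenazole-blocked wells and 1 = vehicle-only wells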
Target sequence (P11712 whole entry, looked up): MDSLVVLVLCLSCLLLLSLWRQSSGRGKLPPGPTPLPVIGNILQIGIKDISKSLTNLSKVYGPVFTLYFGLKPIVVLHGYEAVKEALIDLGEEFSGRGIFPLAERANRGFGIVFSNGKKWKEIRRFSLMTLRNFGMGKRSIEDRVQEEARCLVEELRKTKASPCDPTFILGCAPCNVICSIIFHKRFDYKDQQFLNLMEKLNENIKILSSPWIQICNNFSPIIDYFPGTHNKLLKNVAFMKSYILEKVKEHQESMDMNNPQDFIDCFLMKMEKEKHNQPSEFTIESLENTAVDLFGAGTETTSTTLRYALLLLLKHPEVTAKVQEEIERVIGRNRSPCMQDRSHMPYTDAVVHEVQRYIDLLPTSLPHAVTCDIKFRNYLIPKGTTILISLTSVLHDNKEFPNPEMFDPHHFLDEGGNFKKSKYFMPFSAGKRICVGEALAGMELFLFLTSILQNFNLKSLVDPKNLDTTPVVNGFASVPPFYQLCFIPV
CYP2C19 act: activators of human cytochrome P450 2C19 | 96,000 tested, under 10 active | AID 1025 | recombinant CYP2C19, luciferin-H EGE luminescence; stronger effect = higher value; 0 = fully inhibited enzyme, 1 = untreated enzyme | P33261 | activation factor at 5 µM;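 active = activation factor of at least 2 at 5 µM in the primary screen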;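 also: 0 = wells with 2.5 mM tranylcypromine and 1 = vehicle-only wells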
CYP2C9 inh: inhibitors of human CYP2C9. 20% of 96,000 active. CYP2C9 Supersomes, luciferin-H conversion, luminescence. AID 777. inhibition, % at 5 µM;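 active = blocking of liver enzyme CYP2C9 beyond about 50% at 5 µM, limit read from the data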
CYP2C19 inhib: inhibitors of human CYP2C19; CYP2C19 Supersomes, luciferin-H EGE luminescence, 30 min; AID 778; 21% of 96,000 active; P33261; inhibition, % at 5 µM;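 active = CYP2C19 inhibition above a set limit at 5 µM in the primary screen, cut at about 50% in these data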;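 also: plate controls were negative control wells for no effect and 2.5 mM tranylcypromine positive control for full effect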
PostGolgi yeast: growth inhibition of a yeast mutant, post-Golgi transport screen. post-Golgi transport phenotypic cell assay. inhibition, % at 10 µM. 0.9% of 98,000 active;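 also: yeast cells grown in 1536-well plates; yeast grown about 18 h at 30C before absorbance read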
PostGolgi ctrl: yeast control strain growth, post-Golgi counter-screen; efflux-deficient yeast background strain, growth absorbance A615, 16 h; inhibition, % at 10 µM; 5% of 98,000 active
* marks the source's active call; other numbers are inactive results; x = not tested or not shown. Rule as the data show it, unless noted: active = inhibition above about 30%; inactive = the rest.

SMILES	CYP2C9 act	CYP2C19 act	CYP2C9 inh	CYP2C19 inhib	PostGolgi yeast	PostGolgi ctrl
Cc1ccc(SCCNC(=O)CN(c2ccc3c(c2)OCO3)S(C)(=O)=O)cc1	0.1	0.1	92*	92*	4	7
Cc1ccccc1CSCCNC(=O)CN(c1ccc2c(c1)OCO2)S(C)(=O)=O	0.4	0.4	56*	64*	-5	5
CCCCOC(=O)Nc1cc(Cl)ccc1C	1	0.9	0	11	2	11
FC(F)(F)c1cc(-c2ccco2)nc(-n2nnc3ccccc32)n1	0.9	1.1	8	-12	7	-1
Cc1cccc(CS(=O)(=O)Cc2ccc(C(=O)NCCCN3CCOCC3)o2)c1	0.8	0.9	22	11	-5	-2
CC(C)OC(=O)c1nnn(-c2nonc2N)c1CN1CCCCCC1	0.9	0.9	15	5	-10	-4
CCN(CC)S(=O)(=O)c1ccc(NC(=O)Cn2cnc3ccccc3c2=O)cc1	0.3	0.6	67*	44	-1	2
CSc1nnc(-c2sccc2OCc2ccc(C)cc2)n1C	0.9	0.8	13	17	0	21
O=C(NC1CCCCC1)C1CCN(S(=O)(=O)c2cccc3cccnc23)CC1	3.4*	0.4	-242	55*	-5	6
O=C(CN1CCN(CC(=O)c2ccc(F)cc2)CC1)Nc1ccccc1Cl	0.8	0.7	25	26	-3	9
CN(C)c1nc(C(N)=O)nc(N2CCOCC2)n1	1	1	4	-2	10	11
COc1cccc(OCc2nnc(SCC(=O)NCc3ccco3)n2CCc2ccccc2)c1	0.1	0.1	91*	88*	2	7
CCNC(=S)NNC(=O)CCn1c2ccccc2c2ccccc21	1.1	0.7	-14	31	0	8
Cc1cc(C)n(-c2ccc(Cl)c(C(=O)OCC(=O)N3CCCCC3C)n2)n1 (configuration not stated)	0.6	0.7	43	35	x	x
O=C(NCCc1c[nH]c2ccccc12)c1cc2sccc2n1Cc1ccccc1	0.2	0.4	82*	65*	7	25
Cc1cccc2cc3c(nc12)SC(=NCC1CCCO1)N(Cc1ccco1)C3 (configuration not stated)	0.4	0.8	57*	23	7	27
CCCCCCc1nnc(N)s1	0.7	0.7	28	25	-3	3
COc1ccc(C2C(C(C)=O)=C(C)N=c3s/c(=C\c4cc(C)n(C)c4C)c(=O)n32)c(OC)c1 (configuration not stated)	0.6	0.7	42	32	2	14
CC(C)Cc1nc(N2CCN(C(=O)C(C)C)CC2)c(C#N)c2c1CCC2	0.2	0.2	81*	84*	9	23
Cc1cccc2cc(CN(Cc3cccs3)Cc3nnnn3Cc3ccccc3)c(=O)[nH]c12	0.6	0.4	42	65*	-5	15
COc1ccc(-c2noc(CCCC(=O)NCc3ccco3)n2)cc1OC	0.9	0.9	13	13	-5	0
O=C(NC1CCCc2ccccc21)c1cccc(S(=O)(=O)N2CCN(c3ccccc3)CC2)c1 (configuration not stated)	0.2	0.7	82*	34	10	9
CCOC(=O)c1ccc(NC(=O)N2CCN(CCc3ccccc3)CC2)cc1	0.3	0.6	66*	43	-9	12
COc1ccc(S(=O)(=O)NCCc2ccc(F)cc2)cc1	0.6	0	38	100*	1	4
Cc1nc(SCC(=O)NCCc2ccccc2)n[nH]1	1	0.6	3	38	19	1
SMILES	CYP2C9 act	CYP2C19 act	CYP2C9 inh	CYP2C19 inhib	PostGolgi yeast	PostGolgi ctrl
COc1ccc(S(=O)(=O)Cc2ccc(C(=O)N3CCN(c4ccccc4F)CC3)o2)cc1	0.1	0.5	89*	49	-5	32*
COc1ccc(OC)c(C2SCCN2S(=O)(=O)c2cccc(C(F)(F)F)c2)c1 (configuration not stated)	0.5	0.1	53*	91*	-2	16
Cc1ccc(/C=N/NC(=O)c2cc(C)oc2C)o1	1	0.8	-3	22	-3	6
O=C(Nc1cccc(NS(=O)(=O)c2ccc(S(=O)(=O)NC3CC3)cc2)c1)c1ccccn1	0	0	97*	99*	-2	5
Cn1c(Cc2ccccc2)nnc1SCC(=O)c1cccs1	0.6	0	44	95*	-8	-6
CCOc1ccccc1N1CCN(S(=O)(=O)c2ccc(Cl)s2)CC1	0.5	0.5	46	45	-4	25
COc1cccc(N(C(=O)Cn2nnc(-c3cccs3)n2)C(C(=O)NC(C)C)c2ccc(C)o2)c1 (configuration not stated)	0.9	0.9	8	7	2	1
CCn1c(SCC(=O)Nc2ccc(N(C)C)cc2)nnc1-c1cccc(C)c1	0.1	0.3	86*	73*	4	25
O=C(Nc1ccc2c(c1)C(=O)N(CC1CCCO1)C2=O)c1ccc(Cl)c(Cl)c1 (configuration not stated)	0.7	1.3	26	-27	-5	10
Nc1n[nH]c2c1C1(CCCCC1)Cc1ccccc1-2	0.7	0.4	33	58*	2	42*
Cc1[nH]c(=O)c(C#N)c(C)c1Br	1.1	1.1	-12	-5	-10	7
ONC=Nc1cccc2nonc12	0.9	1	6	2	-1	-1
COc1ccc(C(=O)COC(=O)CN2C(=O)NC(C)(C)C2=O)cc1OC	1.1	1	-7	3	12	-8
CCCCC(C(=O)NC1CCCC1)N(Cc1ccco1)C(=O)Cn1nnc(-c2ccc(F)cc2)n1 (configuration not stated)	0.1	0.1	92*	92*	-2	7
Cc1ccccc1-c1ccc(C=Nc2c(C)n(C)n(-c3ccccc3)c2=O)o1	1.2	0.8	-22	16	1	7
CCn1c2ccccc2c2nnc(SCC(=O)c3ccccc3)nc21	1	0.6	-4	36	-1	6
CC(C)CC(NC(=O)OC(C)(C)C)C(=O)NCc1ccccc1 (configuration not stated)	0.8	0.5	21	47	-1	7
C=C(C)C1Cc2c(C)nn(-c3cccc4ccccc34)c2C1 (configuration not stated)	0.8	0.8	19	18	10	40*
CC(OC(=O)CNC(=O)C12CC3CC(CC(C3)C1)C2)C(=O)Nc1ncc(Cl)cc1Cl (configuration not stated)	0.6	0.5	39	54*	-1	16
O=C1C(Cl)=C(N2CCOCC2)C(=O)N1c1cccc(Cl)c1	0.6	0.1	44	85*	0	3
CC(Oc1ccc(Cl)cc1Cl)C(=O)NC1=NN(c2ccccc2)C(=O)C1 (configuration not stated)	0.5	0.7	53*	32	-15	-6

Screening data as filed in PubChem.
